High-throughput results as filed in PubChem BioAssay.
Sampled rows, rich in hits. Any-hit rate of the full collection: about 7.2%.
Efflux pump mplx – antifungal efflux pump inhibition, Nile Red retention | hit rate 0.44% among 330,000 | S. cerevisiae Candida pump triplex | inhibition, % at 10 µM;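 active = plate passing quality check with inhibition over a set limit, or well fluorescence over plate mean plus 4 SD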;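 note: Nile Red retained in pooled yeast measured as flow cytometry median fluorescence; 0% = buffer negative control and 100% = Enniatin B positive control; higher means more Nile Red kept so more efflux inhibition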
SUMO Mot1 rescue – SUMOylation pathway inhibition by Mot1-301 growth rescue | S. cerevisiae Mot1-301 growth rescue, ATP luminescence, 38.5C; percent above DMSO median, 100 means doubled | hit rate 1% among 320,000 | growth rescue, % at 18.8 µM;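 active = every valid replicate shows activation above 250% relative to neutral control wells; inactive = the rest, any valid replicate at or below 250%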;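 note: OY570 slx delta 5 strain wells were the positive control but not used for scaling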
Bfl-1 A1 inh – inhibitors of the anti-apoptotic protein A1, read as caspase activation | caspase activation, % (no concentration beside the values) | MEF A1-2A-BIM cells, Caspase-Glo 3/7 luminescence, 3 h; percent of clofoctol response, vehicle zero | hit rate 0.066% among 330,000;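 active = over half of replicate activation scores above 10%, or exactly half above 10 with the replicate mean above 10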
ALR inh – inhibitors of human sulfhydryl oxidase ALR; P55789; purified ALR, DTT oxidation, H2O2 HRP-luminol luminescence; inhibition, % (concentration not given with the values); hit rate 3.8% among 290,000; AID 485317;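 active = mean replicate inhibition above about 79%, with every replicate also reaching it, limit read from the data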
AHR act – activates the human aryl hydrocarbon receptor | P35869 | AHR-responsive luciferase reporter cells, luminescence | activation, % at 5 µM | hit rate 2.5% among 320,000; in the data active = activation above about 47%;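 note: 0% = vehicle wells and 100% = reference agonist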
VLA-4 inh – inhibition in a human VLA-4 binding assay; P13612; VLA-4 expressing cells, ligand binding flow cytometry; inhibition, % (about 7 µM as worked out from the volumes in the protocol); hit rate 0.2% among 330,000; AID 2557; in the data active = inhibition above about 50%
* hit, by the source's call; nt = no result shown.

SMILES	Efflux pump mplx	SUMO Mot1 rescue	Bfl-1 A1 inh	ALR inh	AHR act	VLA-4 inh
O=C(NC1CCCC1)C(c1ccncc1)N(C(=O)c1csnn1)c1ccc(F)c(Cl)c1 (stereo not given)	-0.1	-12.8	0.9	nt	-0.6	-3.9
COC(=O)C1CCN(C(=O)Cn2nnc(-c3ccccc3)n2)CC1	0.0	61.3	0.3	-5.4	0.1	-0.2
Cc1sc2c(c1C)C(=O)NC(c1cccc(O)c1)N2 (stereo not given)	-0.1	-10.8	-4.8	nt	54.9*	-40.9
CC(C)n1cc(C(=O)N2CCCC(Nc3ccc(F)c(F)c3)C2)cn1 (stereo not given)	0.1	108.3	1.3	nt	1.2	4.0
O=C(Cc1coc2ccc3ccccc3c12)Nc1nnc(C2CC2)s1	0.0	-2.6	-0.2	nt	68.6*	0.8
O=C(N/N=C/c1ccncc1)C1C2CCCCCCC21 (stereo not given)	-0.2	21.0	1.0	0.7	44.2	0.9
CCCc1cc(=O)[nH]c(SCc2csc(-c3ccccc3)n2)n1	0.1	133.0	-0.6	98.8*	6.7	10.7
Cc1ccc2nc(-c3cccc(N)c3)[nH]c2c1	-0.1	156.3	0.7	98.6*	-1.9	-5.5
C=CCn1c(-c2cccs2)nc2ccccc21	0.1	-0.7	0.8	13.8	18.8	8.8
N/C(=N\NS(=O)(=O)c1cc(C(F)(F)F)cc(C(F)(F)F)c1)c1ccccn1	0.1	-1.7	-0.9	85.2*	-2.8	3.3
Cc1ccccc1C(=O)Nc1ccccc1C(=O)N/N=C\c1ccco1	-0.3	-21.8	0.3	14.5	7.0	10.9
CC(C)c1cccc(-c2ccc3c(c2)S(=O)(=O)c2cccc(C(=O)NCc4ccccc4Cl)c2C3=O)c1	0.4	9.8	12.1*	-4.8	1.1	3.2
Cc1cccc(C(=O)Nc2nnc(S(=O)(=O)N(C)Cc3ccco3)s2)c1	0.0	45.2	-1.6	94.2*	12.1	8.5
COc1cc2c(cc1OC)C(c1cccs1)N(C(=S)NC(C)C)CC2 (stereo not given)	-0.1	141.0	-0.7	-6.4	-0.6	19.3
CCS(=O)(=O)N1Cc2ccccc2CC1C(=O)N1CCN(c2ccccc2)CC1 (stereo not given)	0.0	-2.4	0.7	97.8*	-2.8	13.1
Cc1ccc(C(=O)CSc2n[nH]c(-c3ccco3)n2)cc1C	0.2	99.5	-0.3	97.4*	-7.6	1.6
COc1cc(/C=N/n2c(C3CCCCC3)n[nH]c2=S)ccc1O	-0.2	-24.0	0.4	98.1*	nt	3.4
CC1CN(S(=O)(=O)c2ccc(C(=O)N(CCCN(C)C)c3nc4c(Cl)cccc4s3)cc2)CC(C)O1 (stereo not given)	-0.1	-0.6	1.3	-30.9	-3.5	11.1
Cc1csc(=O)n1CC(=O)OCC(=O)Nc1ccc(Cl)cc1F	0.0	7.2	0.2	-3.5	-1.4	39.1
O=C(NCc1ccc(Cl)cc1)c1cc(S(=O)(=O)N2CCCCC2)c[nH]1	0.3	-0.7	-0.6	3.3	3.8	-25.3
Cc1ccc(CNC(=O)C2CCCN(S(=O)(=O)c3ccc(F)cc3)C2)cc1 (stereo not given)	0.1	1.5	0.6	-6.6	nt	-5.0
Nc1nc(NCc2ccccc2)nc(Nc2ccc(F)cc2)c1[N+](=O)[O-]	-0.3	4.9	0.0	-11.9	103.3*	19.4
O=C(CN1C(=O)NC2(CCCCCCC2)C1=O)Nc1ccc(Cl)cc1	-0.3	6.7	-0.1	-0.2	-0.3	18.3
Cn1c(SCC(=O)c2cc(Cl)c(Cl)s2)nnc1-c1ccco1	-0.1	4.9	-0.6	97.7*	-4.0	-0.5
c1ccc(CCn2nnnc2CN2CCCc3ccccc32)cc1	0.1	95.9	-0.1	88.8*	14.6	-2.5
CCOC(=O)C1=C(O)c2ccccc2C(=O)/C1=C\c1ccc(C)cc1	3.2	279.6*	-1.3	nt	37.4	nt
CCNC(=O)CSc1nnc(-c2cc(-c3ccc(Cl)cc3)nc3ccccc23)o1	-0.2	139.2	0.2	-2.8	50.3*	-0.5
CC(=O)Cc1nsc(NC(=O)c2ccc(COc3ccccc3)o2)n1	-0.2	-4.9	0.8	98.0*	3.6	1.4
CSc1ncc(-c2ccc(Cl)cc2)[nH]1	-0.1	9.9	-4.1	97.9*	20.9	-11.2
